Measurements as given in PubChem BioAssay (NCATS).
Results filed as inconclusive are left out. Values without a mark were called inactive. Active and inactive are the calls of the source. Calls follow the shape of the dose curve; as a rule, active = well fitted curve in the direction sought with a large enough effect; inconclusive = small, poorly fitted or top-dose-only effect, or another doubt; inactive = no such curve, though single readings can be large; an effect the other way counts as inactive or inconclusive.

Assay: Quantitative highthroughput screen to assess conditional lethalithy of P12 Ichikawa cells grown in RPMI1640 with untreated serum (RPMI+s) (AID 1963881);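 as to viability: 100% = DMSO wells and 0% = empty wells without cells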
Conditions: ATP luminescence, 48 h; Potency: viability; series mostly up to 45.8 µM; viability: at the top concentration
Outline: (§1)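 Each medium arm—HPLM with 10% dialyzed FBS, or RPMI1640 with 5 mM glucose and 10% untreated or dialyzed FBS—was screened against an 11-point, 3-fold compound titration for 48 h at 37 °C, with CellTiter-Glo luminescence as endpoint.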
Also: nearly all actives have a fitted effect of over 35% in size.
Potency is read from the fitted curve at half-maximal effect.

| Structure (SMILES) | Potency | viability |
| --- | --- | --- |
| Oc1ccc(-c2nc(-c3ccc(F)cc3)c(-c3ccncc3)[nH]2)cc1 | 16.6 µM (active) |  |
| Cc1c(C(=O)Nc2ccc(N3C[C@@H](C)O[C@@H](C)C3)nc2)cccc1-c1ccc(OC(F)(F)F)cc1 | 4.18 µM (active) |  |
| CC(C)NCC(O)c1ccc(NS(C)(=O)=O)cc1 (configuration not stated) |  | 109% |
| COc1ccc(C2CNC(=O)C2)cc1OC1CCCC1 (configuration not stated) |  | 92.6% |
| CCn1c(-c2nonc2N)nc2cncc(CNC3CCNCC3)c21 | 23.5 µM (active) |  |
| Cc1ncc([N+](=O)[O-])n1CCO |  | 101% |
| C[Se]CCC(N)C(=O)O (configuration not stated) |  | 92.5% [at 92.2 µM] |
| COc1ccc2c(c1)c(CC(=O)OCC(=O)O)c(C)n2C(=O)c1ccc(Cl)cc1 |  | 104% |
| O=c1cc(N2CCOCC2)oc2c(-c3cccc4c3sc3ccccc34)cccc12 |  | 81.8% |
| COc1cc2ncnc(Nc3ccc(F)c(Cl)c3)c2cc1OCCCN1CCOCC1 |  | 94.9% [at 92.2 µM] |
| CC(C)[C@H](N)C(=O)OCCOCn1cnc2c(=O)[nH]c(N)nc21 |  | 110% |
| COc1cc2ncnc(Nc3cccc(Br)c3)c2cc1OC |  | 96.9% |
| CCCn1c(=O)c2[nH]c(C34CC5CC3C[C@@H](C5)C4)nc2n(CCC)c1=O |  | 96.9% |
| CC(C)(OCc1nn(Cc2ccccc2)c2ccccc12)C(=O)O |  | 106% |
| CC(C(=O)O)c1ccc2c(c1)CC(=O)c1ccccc1S2 (configuration not stated) | 9.35 µM (active) |  |
| O=c1cc(-c2cccc3c2Sc2ccccc2S3)oc(N2CCOCC2)c1 |  | 100% |
| CN(C)c1nc(N(C)C)nc(N(C)C)n1 |  | 110% |
| C[C@H](CCC(=O)O)[C@H]1CCC2C3C[C@H](O)[C@@H]4C[C@H](O)CC[C@]4(C)C3CC[C@@]21C (some centres not stated) |  | 101% |
| CCN(CC)CCNC(=O)c1ccc2nc(-c3ccccc3)c(-c3ccc(CN4CCC(n5c(=O)[nH]c6ccccc65)CC4)cc3)nc2c1 | 4.69 µM (active) |  |
| Cc1ccc(C(=O)N(CCCN)[C@@H](c2oc3cc(Cl)ccc3c(=O)c2Cc2ccccc2)C(C)C)cc1 |  | 6.03% |
| Oc1cc2c(cc1O)C1c3ccc(O)c(O)c3OCC1(O)C2 (configuration not stated) |  | 106% |
| COc1cc(NS(=O)(=O)c2ccc(N)cc2)nc(OC)n1 |  | 98.2% |
| CCc1cc(C(N)=S)ccn1 |  | 87.6% |

Assay: Quantitative highthroughput screen to assess conditional lethalithy of SEM cells grown in Human Plasma-Like Medium with dialyzed fetal bovine serum (HPLM+ds) (AID 1963882)
Conditions: SEM B-ALL cells in HPLM+ds, CellTiter-Glo viability, 48 h; series mostly up to 45.8 µM; viability: at the top concentration
Outline: as §1

| Structure (SMILES) | Potency | viability |
| --- | --- | --- |
| Oc1ccc(-c2nc(-c3ccc(F)cc3)c(-c3ccncc3)[nH]2)cc1 | 0.662 µM (active) |  |
| CC(C)NCC(O)c1ccc(NS(C)(=O)=O)cc1 (configuration not stated) |  | 117% |
| COc1ccc(C2CNC(=O)C2)cc1OC1CCCC1 (configuration not stated) |  | 95.7% |
| CC(C)Nc1cc(-c2c[nH]c(C(=O)N[C@H](CO)c3cccc(Cl)c3)c2)c(Cl)cn1 | 20.9 µM (active) |  |
| Cc1cccc(-c2[nH]c(C(C)(C)C)nc2-c2ccc3nccnc3c2)n1 | 23.5 µM (active) |  |
| Cc1ncc([N+](=O)[O-])n1CCO |  | 99.6% |
| C=C(C)[C@@H]1CC[C@]2(C)CC[C@]3(C)[C@H](CC[C@@H]4[C@@]5(C)CC[C@H](O)C(C)(C)[C@H]5CC[C@]43C)[C@@H]12 |  | 110% |
| COc1ccc2c(c1)c(CC(=O)OCC(=O)O)c(C)n2C(=O)c1ccc(Cl)cc1 |  | 101% |
| Cc1cnc(C(=O)NCCc2ccc(S(=O)(=O)NC(=O)NC3CCCCC3)cc2)cn1 |  | 84.3% |
| CC(C)[C@H](N)C(=O)OCCOCn1cnc2c(=O)[nH]c(N)nc21 |  | 95% |
| COc1cc2ncnc(Nc3cccc(Br)c3)c2cc1OC |  | 85.9% |
| Cn1cc(C[C@@H](N)C(=O)O)c2ccccc21 |  | 77.9% [at 23.2 µM] |
| CCCn1c(=O)c2[nH]c(C34CC5CC3C[C@@H](C5)C4)nc2n(CCC)c1=O |  | 98.4% |
| CC(C)(OCc1nn(Cc2ccccc2)c2ccccc12)C(=O)O |  | 95.7% |
| CC(C(=O)O)c1ccc2c(c1)CC(=O)c1ccccc1S2 (configuration not stated) |  | 98% |
| COc1cc2c(Nc3ccc(Cl)c(Cl)c3F)ncnc2cc1OCC1C[C@@H]2CN(C)C[C@@H]2C1 (some centres not stated) | 14.8 µM (active) |  |
| CN(C)c1nc(N(C)C)nc(N(C)C)n1 |  | 103% |
| CCN(CC)CCNC(=O)c1ccc2nc(-c3ccccc3)c(-c3ccc(CN4CCC(n5c(=O)[nH]c6ccccc65)CC4)cc3)nc2c1 | 0.166 µM (active) |  |
| CC1=C[C@@H]2[C@@H]([C@@H](O)C[C@@]3(C)[C@H]2C[C@@H](C)[C@]3(O)C(=O)CO)[C@@]2(C)Cc3cnn(-c4ccccc4)c3C=C12 | 0.0372 µM (active) |  |
| Cc1ccc(C(=O)N(CCCN)[C@@H](c2oc3cc(Cl)ccc3c(=O)c2Cc2ccccc2)C(C)C)cc1 |  | 4.79% |
| Oc1cc2c(cc1O)C1c3ccc(O)c(O)c3OCC1(O)C2 (configuration not stated) |  | 89.9% |

Assay: Quantitative highthroughput screen to assess conditional lethalithy of SEM cells grown in RPMI1640 with unreated serum (RPMI+s) (AID 1963883);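 as to viability: 100% = DMSO wells and 0% = empty wells without cells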
Conditions: SEM B-ALL cells, CellTiter-Glo viability, 48 h; series mostly up to 45.8 µM; viability: at the top concentration
Outline: as §1

| Structure (SMILES) | Potency | viability |
| --- | --- | --- |
| Oc1ccc(-c2nc(-c3ccc(F)cc3)c(-c3ccncc3)[nH]2)cc1 | 0.469 µM (active) |  |
| Cc1c(C(=O)Nc2ccc(N3C[C@@H](C)O[C@@H](C)C3)nc2)cccc1-c1ccc(OC(F)(F)F)cc1 | 1.48 µM (active) |  |
| CC(C)NCC(O)c1ccc(NS(C)(=O)=O)cc1 (configuration not stated) |  | 111% |
| COc1ccc(C2CNC(=O)C2)cc1OC1CCCC1 (configuration not stated) |  | 98.5% |
| CC(C)Nc1cc(-c2c[nH]c(C(=O)N[C@H](CO)c3cccc(Cl)c3)c2)c(Cl)cn1 | 18.6 µM (active) |  |
| Cc1cccc(-c2[nH]c(C(C)(C)C)nc2-c2ccc3nccnc3c2)n1 | 20.9 µM (active) |  |
| CCn1c(-c2nonc2N)nc2cncc(CNC3CCNCC3)c21 | 2.35 µM (active) |  |
| Cc1ncc([N+](=O)[O-])n1CCO |  | 91.3% |
| C=C(C)[C@@H]1CC[C@]2(C)CC[C@]3(C)[C@H](CC[C@@H]4[C@@]5(C)CC[C@H](O)C(C)(C)[C@H]5CC[C@]43C)[C@@H]12 |  | 104% |
| C=CC(=O)Nc1cccc(Oc2nc(Nc3ccc(N4CCN(C)CC4)cc3OC)ncc2Cl)c1 | 3.72 µM (active) |  |
| COc1ccc2c(c1)c(CC(=O)OCC(=O)O)c(C)n2C(=O)c1ccc(Cl)cc1 |  | 97.6% |
| COc1cc2ncnc(Nc3ccc(F)c(Cl)c3)c2cc1OCCCN1CCOCC1 | 42.9 µM (active) |  |
| Cc1cnc(C(=O)NCCc2ccc(S(=O)(=O)NC(=O)NC3CCCCC3)cc2)cn1 |  | 84.6% |
| CC(C)[C@H](N)C(=O)OCCOCn1cnc2c(=O)[nH]c(N)nc21 |  | 80.2% |
| COc1cc2ncnc(Nc3cccc(Br)c3)c2cc1OC |  | 72% |
| NS(=O)(=O)c1cccc2c1C(=O)c1cccc(O)c1C2=O | 1.48 µM (active) |  |
| Cn1cc(C[C@@H](N)C(=O)O)c2ccccc21 |  | 71.3% [at 23.2 µM] |
| CC(C)(OCc1nn(Cc2ccccc2)c2ccccc12)C(=O)O |  | 99.1% |
| CC(C(=O)O)c1ccc2c(c1)CC(=O)c1ccccc1S2 (configuration not stated) |  | 90% |
| O=c1cc(-c2cccc3c2Sc2ccccc2S3)oc(N2CCOCC2)c1 |  | 98% |
| COc1cc2c(Nc3ccc(Cl)c(Cl)c3F)ncnc2cc1OCC1C[C@@H]2CN(C)C[C@@H]2C1 (some centres not stated) | 20.9 µM (active) |  |
| CN(C)c1nc(N(C)C)nc(N(C)C)n1 |  | 106% |
| C[C@H](CCC(=O)O)[C@H]1CCC2C3C[C@H](O)[C@@H]4C[C@H](O)CC[C@]4(C)C3CC[C@@]21C (some centres not stated) |  | 98.2% |
| CCN(CC)CCNC(=O)c1ccc2nc(-c3ccccc3)c(-c3ccc(CN4CCC(n5c(=O)[nH]c6ccccc65)CC4)cc3)nc2c1 | 0.0526 µM (active) |  |
| Cc1ccc(C(=O)N(CCCN)[C@@H](c2oc3cc(Cl)ccc3c(=O)c2Cc2ccccc2)C(C)C)cc1 |  | 9.58% |
| CNC(=O)Nc1ccc(-c2nc(N3CC4CCC(C3)O4)c3cnn(C4CCC5(CC4)OCCO5)c3n2)cc1 | 0.0418 µM (active) |  |
| Oc1cc2c(cc1O)C1c3ccc(O)c(O)c3OCC1(O)C2 (configuration not stated) |  | 86.1% |
| CCc1cc(C(N)=S)ccn1 | 8.33 µM (active) |  |
